1 sequence from publication PMC7862700, “An all-to-all approach to the identification of sequence-specific readers for epigenetic DNA modifications on cytosine” can be followed below.

Holding throughout (experiment): DAPPL (digital affinity profiling via proximity ligation, sequencing); 10 mM Tris-HCl pH 7.5, 50 mM NaCl, 1 mM DTT, 4% glycerol, room temperature, 30 min; GST-TFs on glutathione beads, 16-mer random dsDNA library, 0.1% formaldehyde crosslink after washing; high values mean tight binding
Assay [1] addresses T1, FLI1 (Homo sapiens, UniProt Q01543 1-452).
T1 sequence: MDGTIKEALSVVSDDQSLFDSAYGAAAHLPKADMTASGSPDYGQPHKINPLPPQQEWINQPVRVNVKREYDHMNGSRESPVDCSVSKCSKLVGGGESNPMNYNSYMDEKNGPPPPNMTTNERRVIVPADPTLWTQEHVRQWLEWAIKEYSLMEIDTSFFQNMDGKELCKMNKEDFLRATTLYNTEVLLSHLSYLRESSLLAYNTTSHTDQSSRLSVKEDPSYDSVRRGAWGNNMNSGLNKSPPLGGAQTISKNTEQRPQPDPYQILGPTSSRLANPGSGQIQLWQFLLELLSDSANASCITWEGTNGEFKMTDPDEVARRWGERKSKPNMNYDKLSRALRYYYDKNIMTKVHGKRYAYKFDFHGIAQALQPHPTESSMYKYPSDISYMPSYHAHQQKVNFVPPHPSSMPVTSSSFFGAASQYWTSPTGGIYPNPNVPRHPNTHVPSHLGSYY
Conditions: protein: recombinant; tags: N-terminal GST; dsDNA, one strand shown. Summed up: (§1)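 The binding signal reported is, for every hexamer, its read frequency for a factor over its read frequency for the tag-only sample. Reads came from pools of yeast-expressed, GST-fused human transcription factors on glutathione beads, barcoded with DNA and mixed with that sample, which were incubated with 200 nmole of a random double-stranded 16-mer DNA library in Tris/NaCl/DTT/glycerol buffer at room temperature for 30 min. After washing, the pools were crosslinked with 0.1% formaldehyde, proximity-ligated with BsaI/T4 ligase for 1 h at 37 °C, PCR-amplified and sequenced on an Illumina NextSeq500.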

Assay [2] deals with T2, ELK1 (Homo sapiens, UniProt P19419 1-428).
T2 sequence: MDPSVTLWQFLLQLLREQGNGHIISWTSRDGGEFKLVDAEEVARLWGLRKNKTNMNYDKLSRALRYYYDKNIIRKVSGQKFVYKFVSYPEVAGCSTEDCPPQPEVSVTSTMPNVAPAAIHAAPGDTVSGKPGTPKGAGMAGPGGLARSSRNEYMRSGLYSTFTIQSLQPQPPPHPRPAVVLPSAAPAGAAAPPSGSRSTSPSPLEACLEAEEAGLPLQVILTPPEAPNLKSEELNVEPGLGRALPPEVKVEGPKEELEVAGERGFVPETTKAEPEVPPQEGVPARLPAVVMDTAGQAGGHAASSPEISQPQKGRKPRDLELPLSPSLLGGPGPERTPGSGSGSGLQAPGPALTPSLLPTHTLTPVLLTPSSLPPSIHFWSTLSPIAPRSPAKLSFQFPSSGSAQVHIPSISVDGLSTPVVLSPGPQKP
The following applies: protein: recombinant; tags: N-terminal GST; dsDNA, one strand shown. Summed up: as §1

Assay [3] deals with T3, GABPA (Homo sapiens, UniProt Q06546 1-454).
T3 sequence: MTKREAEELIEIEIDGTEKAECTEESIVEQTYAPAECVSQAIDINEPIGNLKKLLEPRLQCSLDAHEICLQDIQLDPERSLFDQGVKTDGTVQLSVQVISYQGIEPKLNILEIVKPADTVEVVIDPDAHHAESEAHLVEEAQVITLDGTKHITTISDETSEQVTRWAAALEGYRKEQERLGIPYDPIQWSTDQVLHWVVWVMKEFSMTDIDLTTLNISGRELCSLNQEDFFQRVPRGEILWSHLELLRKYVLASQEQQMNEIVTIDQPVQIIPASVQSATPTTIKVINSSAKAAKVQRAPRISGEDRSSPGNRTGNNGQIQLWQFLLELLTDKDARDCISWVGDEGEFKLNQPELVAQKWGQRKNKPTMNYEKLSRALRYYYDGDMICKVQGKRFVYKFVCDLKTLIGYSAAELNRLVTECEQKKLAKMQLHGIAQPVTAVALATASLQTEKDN
The following applies: protein: recombinant; tags: N-terminal GST; dsDNA, one strand shown. In a few lines:
as §1

Assay [4] addresses T4, ERG (Homo sapiens, UniProt P11308 1-479).
T4 sequence: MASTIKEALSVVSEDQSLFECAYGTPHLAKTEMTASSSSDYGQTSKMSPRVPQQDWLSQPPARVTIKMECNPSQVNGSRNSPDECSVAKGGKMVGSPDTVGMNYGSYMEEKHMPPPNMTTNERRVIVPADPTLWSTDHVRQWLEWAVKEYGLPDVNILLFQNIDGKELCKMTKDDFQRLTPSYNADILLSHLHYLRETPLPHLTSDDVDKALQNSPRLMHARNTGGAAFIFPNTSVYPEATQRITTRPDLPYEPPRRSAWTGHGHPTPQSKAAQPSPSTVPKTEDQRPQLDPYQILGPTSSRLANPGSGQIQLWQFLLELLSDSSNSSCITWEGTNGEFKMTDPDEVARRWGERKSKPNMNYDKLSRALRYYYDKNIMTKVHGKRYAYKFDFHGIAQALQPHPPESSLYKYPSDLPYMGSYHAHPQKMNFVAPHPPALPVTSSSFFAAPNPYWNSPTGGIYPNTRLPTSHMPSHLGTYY
The following applies: protein: recombinant; tags: N-terminal GST; dsDNA, one strand shown. In a few lines:
as §1

Assay [5] addresses ELF1 (Homo sapiens, UniProt P32519 1-619). Conditions: protein: recombinant; tags: N-terminal GST; dsDNA, one strand shown. In a few lines: as §1
Assay [6] addresses T5, EHF (Homo sapiens, UniProt Q9NZC4 1-300).
T5 sequence: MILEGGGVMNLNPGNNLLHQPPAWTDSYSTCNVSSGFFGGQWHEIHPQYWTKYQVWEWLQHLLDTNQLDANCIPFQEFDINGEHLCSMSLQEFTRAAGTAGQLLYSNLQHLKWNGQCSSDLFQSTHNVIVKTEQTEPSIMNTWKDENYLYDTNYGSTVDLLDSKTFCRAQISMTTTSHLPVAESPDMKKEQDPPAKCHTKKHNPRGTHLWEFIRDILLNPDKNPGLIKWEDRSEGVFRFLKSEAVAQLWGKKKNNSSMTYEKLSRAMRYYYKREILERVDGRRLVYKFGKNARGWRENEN
The following applies: protein: recombinant; tags: N-terminal GST; dsDNA, one strand shown. Summed up:
as §1

Assay [7] concerns the target SPI1 (Homo sapiens, UniProt P17947 1-270). Conditions: protein: recombinant; tags: N-terminal GST; dsDNA, one strand shown. In a few lines: as §1
The target of assay [8] is SPIB (Homo sapiens, UniProt Q01892 1-262). The following applies: protein: recombinant; tags: N-terminal GST; dsDNA, one strand shown. In a few lines:
as §1

The target in assay [9] is T6, FEV (Homo sapiens, UniProt Q99581 1-238).
T6 sequence: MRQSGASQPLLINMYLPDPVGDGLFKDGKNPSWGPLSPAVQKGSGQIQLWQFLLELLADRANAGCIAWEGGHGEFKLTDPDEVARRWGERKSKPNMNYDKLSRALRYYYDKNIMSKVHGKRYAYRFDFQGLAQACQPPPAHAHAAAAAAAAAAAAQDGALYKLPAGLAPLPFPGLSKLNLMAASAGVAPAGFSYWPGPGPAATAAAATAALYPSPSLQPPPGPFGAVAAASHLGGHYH
The following applies: protein: recombinant; tags: N-terminal GST; dsDNA, one strand shown. In a few lines: as §1

Assay [10] concerns the target ETV5 (Homo sapiens, UniProt P41161 1-510). Conditions: protein: recombinant; tags: N-terminal GST; dsDNA, one strand shown. In a few lines:
as §1

Assay [11] deals with HSF1 (Homo sapiens, UniProt Q00613 1-529). Conditions: protein: recombinant; tags: N-terminal GST; chain copies: 3; dsDNA, one strand shown. In a few lines: as §1
Chain of HSF1 (Q00613 whole entry): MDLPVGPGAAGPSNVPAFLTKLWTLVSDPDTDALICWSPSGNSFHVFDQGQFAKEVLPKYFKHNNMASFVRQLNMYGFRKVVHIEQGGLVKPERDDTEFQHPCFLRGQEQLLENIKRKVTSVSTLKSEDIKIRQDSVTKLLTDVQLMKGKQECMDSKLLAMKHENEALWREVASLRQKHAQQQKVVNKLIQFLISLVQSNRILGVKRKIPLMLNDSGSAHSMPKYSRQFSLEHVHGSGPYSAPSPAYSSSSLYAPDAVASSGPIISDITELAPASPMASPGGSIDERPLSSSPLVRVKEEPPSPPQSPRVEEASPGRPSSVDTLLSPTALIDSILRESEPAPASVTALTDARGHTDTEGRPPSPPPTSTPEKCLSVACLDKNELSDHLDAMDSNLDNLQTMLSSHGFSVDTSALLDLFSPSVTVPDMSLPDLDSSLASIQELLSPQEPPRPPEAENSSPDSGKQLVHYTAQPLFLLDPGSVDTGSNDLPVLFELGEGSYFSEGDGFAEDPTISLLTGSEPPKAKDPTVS
The target of assay [12] is T7, SPIC (Homo sapiens, UniProt Q8N5J4 1-248).
T7 sequence: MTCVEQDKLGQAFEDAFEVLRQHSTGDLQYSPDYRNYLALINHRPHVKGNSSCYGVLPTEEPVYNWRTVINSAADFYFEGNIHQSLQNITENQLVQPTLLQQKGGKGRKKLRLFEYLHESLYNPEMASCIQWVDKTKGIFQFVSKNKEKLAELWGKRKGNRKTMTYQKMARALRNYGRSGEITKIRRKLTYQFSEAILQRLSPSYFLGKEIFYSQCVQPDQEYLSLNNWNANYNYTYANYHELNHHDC
The following applies: protein: recombinant; tags: N-terminal GST; dsDNA, one strand shown. In a few lines: as §1

For assay [13], the target named is ELF4 (Homo sapiens, UniProt Q99607 1-663). The following applies: protein: recombinant; tags: N-terminal GST; dsDNA, one strand shown. Summed up: as §1
Chain of ELF4 (Q99607 whole entry): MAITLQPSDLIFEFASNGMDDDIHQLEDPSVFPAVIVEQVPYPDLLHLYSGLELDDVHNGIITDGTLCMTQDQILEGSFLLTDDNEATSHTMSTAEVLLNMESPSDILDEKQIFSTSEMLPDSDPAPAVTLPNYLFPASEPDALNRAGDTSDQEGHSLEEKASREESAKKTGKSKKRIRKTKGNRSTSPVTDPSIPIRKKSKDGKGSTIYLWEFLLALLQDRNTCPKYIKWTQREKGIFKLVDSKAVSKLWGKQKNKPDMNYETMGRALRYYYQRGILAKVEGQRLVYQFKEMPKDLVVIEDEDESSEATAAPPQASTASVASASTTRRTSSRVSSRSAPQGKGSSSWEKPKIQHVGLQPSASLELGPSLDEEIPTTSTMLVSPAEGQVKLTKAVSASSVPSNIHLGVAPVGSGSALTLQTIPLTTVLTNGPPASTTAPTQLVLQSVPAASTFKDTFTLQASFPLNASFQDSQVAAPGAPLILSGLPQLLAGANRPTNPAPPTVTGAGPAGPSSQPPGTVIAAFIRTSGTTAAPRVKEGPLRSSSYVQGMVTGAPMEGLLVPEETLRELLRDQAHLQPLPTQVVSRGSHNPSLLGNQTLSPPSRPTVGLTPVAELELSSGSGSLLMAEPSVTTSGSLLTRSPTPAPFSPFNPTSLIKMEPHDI
Assay [14] has as its target T8, ELK4 (Homo sapiens, UniProt P28324-2 1-405).
T8 sequence: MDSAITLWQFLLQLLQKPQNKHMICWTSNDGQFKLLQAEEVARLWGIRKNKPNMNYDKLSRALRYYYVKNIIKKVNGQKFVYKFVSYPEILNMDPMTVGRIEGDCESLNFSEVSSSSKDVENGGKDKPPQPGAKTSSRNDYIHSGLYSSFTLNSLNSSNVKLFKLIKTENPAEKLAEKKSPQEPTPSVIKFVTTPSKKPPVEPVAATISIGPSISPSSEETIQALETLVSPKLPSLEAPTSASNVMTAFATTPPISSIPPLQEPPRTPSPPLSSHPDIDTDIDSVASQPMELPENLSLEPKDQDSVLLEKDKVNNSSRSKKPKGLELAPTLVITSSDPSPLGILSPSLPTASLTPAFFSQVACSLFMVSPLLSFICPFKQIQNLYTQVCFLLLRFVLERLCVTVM
Conditions: protein: recombinant; tags: N-terminal GST; dsDNA, one strand shown. In a few lines:
as §1

The target in assay [15] is T9, ETV2 (Homo sapiens, UniProt O00321 1-342).
T9 sequence: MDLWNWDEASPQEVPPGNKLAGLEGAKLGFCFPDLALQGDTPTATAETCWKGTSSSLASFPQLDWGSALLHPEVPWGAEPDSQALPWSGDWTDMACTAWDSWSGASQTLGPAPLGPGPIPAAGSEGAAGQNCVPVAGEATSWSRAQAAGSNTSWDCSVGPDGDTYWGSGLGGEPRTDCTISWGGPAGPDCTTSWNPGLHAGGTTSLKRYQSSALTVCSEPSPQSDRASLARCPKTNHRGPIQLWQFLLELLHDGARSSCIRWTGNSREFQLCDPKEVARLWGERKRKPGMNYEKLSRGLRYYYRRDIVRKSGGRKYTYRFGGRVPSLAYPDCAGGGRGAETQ
Conditions: protein: recombinant; tags: N-terminal GST; dsDNA, one strand shown. Summed up: as §1

Assay [16] has as its target T10, ELF3 (Homo sapiens, UniProt P78545 1-371).
T10 sequence: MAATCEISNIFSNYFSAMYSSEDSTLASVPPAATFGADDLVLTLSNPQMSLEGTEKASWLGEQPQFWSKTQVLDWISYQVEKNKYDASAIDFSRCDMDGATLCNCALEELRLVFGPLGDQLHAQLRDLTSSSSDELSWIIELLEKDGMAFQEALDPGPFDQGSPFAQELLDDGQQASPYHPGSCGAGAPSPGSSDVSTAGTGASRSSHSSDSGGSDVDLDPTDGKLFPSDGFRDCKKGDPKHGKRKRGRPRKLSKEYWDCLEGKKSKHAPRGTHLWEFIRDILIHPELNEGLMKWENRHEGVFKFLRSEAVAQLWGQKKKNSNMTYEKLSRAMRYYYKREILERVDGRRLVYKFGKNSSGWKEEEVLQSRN
The following applies: protein: recombinant; tags: N-terminal GST; dsDNA, one strand shown. Summed up:
as §1

The target of assay [17] is CRX (Homo sapiens, UniProt O43186 1-299). The following applies: protein: recombinant; tags: N-terminal GST; dsDNA, one strand shown. Summed up:
as §1

Assay [18] deals with ETV1 (Homo sapiens, UniProt P50549 1-477). Conditions: protein: recombinant; tags: N-terminal GST; dsDNA, one strand shown. In a few lines:
as §1

Chain of ELF1 (P32519 whole entry): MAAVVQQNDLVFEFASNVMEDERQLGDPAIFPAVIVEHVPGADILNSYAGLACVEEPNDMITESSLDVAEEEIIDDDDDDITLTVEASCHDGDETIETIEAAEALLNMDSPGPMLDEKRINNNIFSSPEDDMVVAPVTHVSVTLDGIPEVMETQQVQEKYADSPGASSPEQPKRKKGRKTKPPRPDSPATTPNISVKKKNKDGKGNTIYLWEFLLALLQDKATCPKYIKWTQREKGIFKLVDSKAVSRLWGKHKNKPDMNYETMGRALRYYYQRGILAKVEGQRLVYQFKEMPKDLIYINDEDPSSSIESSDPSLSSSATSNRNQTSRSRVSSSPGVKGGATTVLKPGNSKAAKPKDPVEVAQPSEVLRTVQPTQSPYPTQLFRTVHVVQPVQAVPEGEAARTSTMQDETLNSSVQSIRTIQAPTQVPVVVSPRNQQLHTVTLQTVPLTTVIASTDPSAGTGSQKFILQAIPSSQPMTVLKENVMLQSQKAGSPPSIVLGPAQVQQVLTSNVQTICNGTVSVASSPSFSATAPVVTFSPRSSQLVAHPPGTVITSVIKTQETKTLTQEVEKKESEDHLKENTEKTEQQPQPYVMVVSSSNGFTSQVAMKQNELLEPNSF
Chain of ETV5 (P41161 whole entry): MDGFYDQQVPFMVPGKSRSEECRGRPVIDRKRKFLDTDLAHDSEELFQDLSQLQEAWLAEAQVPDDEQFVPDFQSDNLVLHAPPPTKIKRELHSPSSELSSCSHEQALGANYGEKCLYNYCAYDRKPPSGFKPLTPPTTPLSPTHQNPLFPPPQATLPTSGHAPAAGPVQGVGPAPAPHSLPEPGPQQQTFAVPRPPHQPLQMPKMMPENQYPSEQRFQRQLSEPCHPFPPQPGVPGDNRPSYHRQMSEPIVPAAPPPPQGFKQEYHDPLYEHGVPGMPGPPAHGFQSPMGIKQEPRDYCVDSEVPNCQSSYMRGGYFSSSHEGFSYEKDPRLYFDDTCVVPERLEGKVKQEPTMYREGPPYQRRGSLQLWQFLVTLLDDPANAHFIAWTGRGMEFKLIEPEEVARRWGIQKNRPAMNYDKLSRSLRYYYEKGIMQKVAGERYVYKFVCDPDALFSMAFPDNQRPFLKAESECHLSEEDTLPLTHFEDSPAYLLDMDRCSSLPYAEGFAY
Chain of SPIB (Q01892 whole entry): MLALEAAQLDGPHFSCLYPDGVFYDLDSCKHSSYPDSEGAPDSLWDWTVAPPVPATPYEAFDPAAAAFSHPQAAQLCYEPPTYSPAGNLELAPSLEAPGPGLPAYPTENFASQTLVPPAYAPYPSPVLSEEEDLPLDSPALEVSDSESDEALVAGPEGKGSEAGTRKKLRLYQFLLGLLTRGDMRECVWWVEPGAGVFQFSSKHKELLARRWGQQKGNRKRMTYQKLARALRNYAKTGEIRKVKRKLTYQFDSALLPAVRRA
Chain of CRX (O43186 whole entry): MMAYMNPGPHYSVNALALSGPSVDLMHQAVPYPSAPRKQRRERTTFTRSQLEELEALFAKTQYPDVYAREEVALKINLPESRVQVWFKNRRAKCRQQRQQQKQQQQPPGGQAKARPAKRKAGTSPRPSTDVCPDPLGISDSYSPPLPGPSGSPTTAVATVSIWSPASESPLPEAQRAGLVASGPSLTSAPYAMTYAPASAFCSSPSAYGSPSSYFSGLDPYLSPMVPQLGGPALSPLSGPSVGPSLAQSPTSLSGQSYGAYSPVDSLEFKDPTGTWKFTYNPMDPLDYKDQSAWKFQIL
Chain of ETV1 (P50549 whole entry): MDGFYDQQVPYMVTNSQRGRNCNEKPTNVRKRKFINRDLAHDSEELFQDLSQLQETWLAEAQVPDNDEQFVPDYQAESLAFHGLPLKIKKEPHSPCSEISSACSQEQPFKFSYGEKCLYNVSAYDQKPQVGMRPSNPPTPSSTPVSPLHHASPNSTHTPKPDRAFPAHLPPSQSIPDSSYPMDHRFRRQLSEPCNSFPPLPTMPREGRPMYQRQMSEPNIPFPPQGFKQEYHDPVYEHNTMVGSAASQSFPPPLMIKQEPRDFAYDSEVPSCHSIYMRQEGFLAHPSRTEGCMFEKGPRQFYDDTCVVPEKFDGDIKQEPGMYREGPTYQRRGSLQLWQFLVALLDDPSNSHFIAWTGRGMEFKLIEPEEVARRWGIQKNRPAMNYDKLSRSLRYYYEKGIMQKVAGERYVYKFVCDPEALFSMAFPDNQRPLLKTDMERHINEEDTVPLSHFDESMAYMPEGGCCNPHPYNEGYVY

Turning to GCTTAG, the binding signal in assay [1] is 1.14 fold enrichment (6-mer frequency, TF over GST control); in assay [2] it was 1.06 fold enrichment (6-mer frequency, TF over GST control); in [3], 1.19 fold enrichment (6-mer frequency, TF over GST control); in assay [4] it was 1.18 fold enrichment (6-mer frequency, TF over GST control); in [5] it was 1.15 fold enrichment (6-mer frequency, TF over GST control); in assay [6], 1.11 fold enrichment (6-mer frequency, TF over GST control). For the same sequence, the binding signal is 1.1 fold enrichment (6-mer frequency, TF over GST control) in [7]; 1.09 fold enrichment (6-mer frequency, TF over GST control) in assay [8]; 1.08 fold enrichment (6-mer frequency, TF over GST control) in [9]; 1.13 fold enrichment (6-mer frequency, TF over GST control) in assay [10]; 1.78 fold enrichment (6-mer frequency, TF over GST control) in assay [11]; 1.12 fold enrichment (6-mer frequency, TF over GST control) in assay [12]. Further, the binding signal in [13] was 1.1 fold enrichment (6-mer frequency, TF over GST control); in [14], 1.17 fold enrichment (6-mer frequency, TF over GST control); in assay [15] it was 1.08 fold enrichment (6-mer frequency, TF over GST control); in assay [16], 1.09 fold enrichment (6-mer frequency, TF over GST control); in assay [17], 2.49 fold enrichment (6-mer frequency, TF over GST control); in assay [18], 1.27 fold enrichment (6-mer frequency, TF over GST control).
